Sampled rows, rich in hits. Any-hit rate of the full collection: about 2.1%.
D2 PAM-1 = human D2 receptor positive allosteric modulation. P14416. DiscoveRx D2 beta-arrestin cells, luminescence, 90 min; 100% = 57 uM dopamine signal. potentiation, % (no concentration beside the values). 0.23% of 360,000 active. AID 624464; in the data active means potentiation above about 50%; inconclusive means mostly about 30% to 49%
Target sequence (P14416 whole entry, looked up): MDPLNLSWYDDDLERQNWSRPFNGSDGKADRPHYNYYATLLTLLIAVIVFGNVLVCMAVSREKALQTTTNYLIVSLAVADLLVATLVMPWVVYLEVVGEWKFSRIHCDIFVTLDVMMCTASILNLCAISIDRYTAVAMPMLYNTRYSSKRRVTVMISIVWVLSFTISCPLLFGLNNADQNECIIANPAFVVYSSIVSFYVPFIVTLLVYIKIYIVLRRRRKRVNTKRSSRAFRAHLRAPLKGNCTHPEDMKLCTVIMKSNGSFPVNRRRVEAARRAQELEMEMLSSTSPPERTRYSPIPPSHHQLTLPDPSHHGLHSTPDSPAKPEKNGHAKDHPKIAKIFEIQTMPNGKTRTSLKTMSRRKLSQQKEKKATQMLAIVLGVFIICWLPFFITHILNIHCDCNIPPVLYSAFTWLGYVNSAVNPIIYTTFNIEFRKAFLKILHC
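PathHunter D2 cells, attached overnight at 37 deg C, received compound in DMSO plus dopamine at EC20 (50 nM final) for 90 min at 37 deg C. Beta-arrestin recruitment was read as luminescence after 1 h with detection reagent at ambient temperature.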
D2 ag-1 = human D2 receptor agonism in beta-arrestin assay; activation, % (concentration not given with the values); P14416; 0.084% of 360,000 active; DiscoveRx PathHunter D2 beta-arrestin, luminescence, 90 min; 100% = 57 uM dopamine signal; in the data active means activation above about 40%; inconclusive means between about 15% and that limit
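DiscoveRx PathHunter D2 beta-arrestin cells (2,100/well) attached overnight, then compound-stimulated 90 min at 37 C in HBSS/10 mM HEPES/0.1% Tween-20 buffer; beta-galactosidase complementation read by luminescence after 1 h at ambient temperature. Dopamine 57 uM final (EC100) as control.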
D2 PAM-2 = D2 dopamine receptor (human) potentiation | 0.34% of 340,000 active | potentiation, % at 10 µM | HEK293 T-REx D2, calcium flux, EC20 dopamine potentiation | P14416;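 active means potentiation over 3 SD above the plate norm, cut at about 30% in these data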
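Calcium flux readout, no-wash dye, 1 read/s. Inducible HEK293 Trex D2 line, overnight 30 C. Compound alone 180 s (agonist flags), then EC20 dopamine, another 180 s to score potentiation.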
D2 antagonist = antagonists of human D2 dopamine receptor; P14416; 2% of 340,000 active; inhibition, % at 10 µM; AID 485344; HEK293 TREx D2 cells, calcium flux, dopamine EC80; in the data active means inhibition above about 30%; inactive means below that, where a call was filed
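Read-out: kinetic calcium fluorescence (1 cycle/s) in inducible HEK293 T-REx D2 cells after an EC80 dopamine addition that followed 180 s compound preincubation. Loss of the dopamine response indicates antagonism.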
D2 ag-2 = agonists of human D2 dopamine receptor; 0.53% of 340,000 active; activation, % at 2 µM; HEK293 T-REx D2 cells, calcium flux agonist mode; P14416; AID 485358;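 active means activation over 3 SD above normal in the single-dose calcium agonist read, cut at about 30% in these data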
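Tetracycline-induced HEK293 Trex cells with D2 receptor force-coupled to calcium signaling, plated overnight at 30 C and loaded with no-wash calcium dye. Calcium flux read kinetically for 180 s after compound addition; responses flag agonists.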
LDHA block = inhibitors of human lactate dehydrogenase A. AID 1347041. activity change, % (values are at about 110 or 230 µM). purified LDHA, NADH/diaphorase-resazurin fluorescence; active compounds read low. P00338. 0.15% of 480,000 active; in the data active means activity change below about -30%; inconclusive means mostly about -25% to -30%
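Enzyme activity of human lactate dehydrogenase 5 (2 nM; 0.06 mM NADH, 0.2 mM pyruvate, 5 min, RT) is measured via a resazurin/diaphorase fluorescence readout of residual NADH.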
A number is an active result; i = inactive; ? = inconclusive; nt = not tested or not shown.

SMILES	D2 PAM-1	D2 ag-1	D2 PAM-2	D2 antagonist	D2 ag-2	LDHA block
O=S(=O)(Cc1ccccc1)NCc1cccc(CNS(=O)(=O)Cc2ccccc2)c1	nt	nt	nt	nt	nt	i
COc1cccc(-n2cnnn2)c1	i	i	i	37.5	i	i
CC(C)CCN1C(Nc2ccccc2)=NC[C@@H]1CC(C)C	i	i	i	i	i	i
COc1ccc(NC(=O)C2CSC3c4ccccc4C(=O)N23)cc1 (stereo not given)	i	i	i	32	i	i
CC(=O)N1c2ccc(S(=O)(=O)N3CCC(C(=O)Nc4cccc(F)c4)CC3)cc2CC1C (stereo not given)	i	i	i	i	i	i
O=C(CCNC(=O)c1ccccc1Cl)Nc1nc2ccc(SC(F)F)cc2s1	nt	nt	nt	nt	nt	i
Nc1cccc2ncccc12	nt	nt	nt	nt	nt	i
COc1cc(C(=O)Nc2ccc(S(=O)(=O)NC(C)C)cc2)cc(OC)c1OC	i	i	i	31	i	i
O=C(CCCc1ccccc1)Nc1ccnn1C1CCN(Cc2ccc(Cl)cc2)CC1	i	i	i	35	i	i
Nc1nc2c(s1)COc1ccccc1-2	i	i	i	i	i	i
O=C1C2C3C=CC(C3)C2C(=O)N1c1ccccc1 (stereo not given)	i	i	nt	nt	nt	i
COc1ccc(C(=O)O/N=C(\N)Cc2ccc(Cl)cc2)cc1OC	164	i	i	i	i	i
Cc1ccccc1OCc1nc(-c2ccc(NC(=O)c3ccco3)cc2)no1	i	i	43	i	i	i
CCOc1ccccc1C(O)C1=CC(=O)c2ccccc2C1=O (stereo not given)	58	i	nt	nt	nt	i
Cc1ccc(CN2CCC(N3CC(C)OC(C)C3)CC2)cc1 (stereo not given)	i	i	i	i	i	-32
N#Cc1c(O)ccc(O)c1C#N	nt	nt	nt	nt	nt	i
CCOc1ccc(/C=N/Nc2nc(=O)[nH]nc2C)cc1OC	i	i	44	i	i	i
CCc1cc(=O)[nH]c(-n2nc(C)cc2NC(=O)c2ccccc2Br)n1	nt	nt	nt	nt	nt	i
CC(NC(=O)C1CCOCC1)C(=O)O (stereo not given)	nt	nt	nt	nt	nt	i
O=C(NC1CCCCC1)N1CCc2ccccc2C1	i	i	i	i	i	i
N#Cc1c(Sc2ncc(C(F)(F)F)cc2Cl)nsc1C/C=N\OCc1c(F)cccc1Cl	57.7	i	i	i	i	i
COc1ccc(/C=C(/C#N)C(=O)C(C)C)cc1O	nt	nt	nt	nt	nt	i
O=C(c1ccc2nc(N3CCOCC3)sc2c1)N1CCC(Cc2ccccc2)CC1	i	i	i	31.8	i	i
CCOC(=O)N1CCC(N2CCCC(C(=O)c3cccc(OC(C)C)c3)C2)CC1 (stereo not given)	i	i	i	i	i	i
CC12CCC(C(=O)N(CSC(=S)N/N=C\c3ccccc3)C1=O)C2(C)C (stereo not given)	i	i	i	32	i	i
SMILES	D2 PAM-1	D2 ag-1	D2 PAM-2	D2 antagonist	D2 ag-2	LDHA block
COc1cc(/C=C2\SC(=S)N(Nc3ccccc3)C2=O)ccc1O	i	i	i	nt	nt	i
COC(=O)CCOc1ccc(S(=O)(=O)Nc2ccc(F)c(F)c2)cc1	nt	nt	nt	nt	nt	i
O=C(NNc1nc2ccc(F)cc2s1)c1cccc(F)c1	i	i	i	41	i	i
CC(C)(C)C(=O)NC(Nc1ccccc1)C(Cl)(Cl)Cl (stereo not given)	nt	nt	nt	nt	nt	i
O=C(NC1=NCCS1)C12CC3CC(CC(C3)C1)C2	i	i	i	50	i	i
Cc1cccc(OCC(=O)O/N=C(\N)Cc2ccc(Cl)cc2)c1	i	i	33	i	i	i
CC(=O)c1sc(NC(=O)c2cc(=O)c3ccccc3o2)nc1C	68	i	i	i	i	i
CC(=O)c1ccccc1NC(=O)COC(=O)c1cc(=O)c2ccccc2o1	nt	nt	nt	nt	nt	i
COc1ccc(CNc2nc(NCc3ccc(OC)cc3)n(C(=O)c3ccncc3)n2)cc1	i	i	i	i	i	i
CCOC(=O)c1c(NC(=O)CSc2ncnc3ccccc23)sc2c1CCCC2	nt	nt	nt	nt	nt	i
COc1cccc(-n2c(=O)c3c(C)c(C(=O)N(C)C)sc3n(CC(=O)NCC3CCCO3)c2=O)c1 (stereo not given)	i	i	i	41	i	i
O=C1CC(N2CCC(C(=O)N3CCCCC3)CC2)C(=O)N1 (stereo not given)	i	i	nt	38	i	i
C/C(=C\C(=O)O)C(=O)Nc1cccc(C(F)(F)F)c1	nt	nt	nt	nt	nt	i
COc1ccc(-c2oc3cccnc3c2/C=C/c2ccc(OC)c(OC)c2)cc1	i	i	i	30.0	i	i
c1ccc(CN2CCN(c3ncccn3)CC2)nc1	nt	nt	i	37.3	47.8	nt
CC(C)c1ccc(C(C)NC(=O)Cc2cccs2)cc1 (stereo not given)	nt	nt	nt	nt	nt	i
CCc1[nH]nc(C(=O)N2CCCC(Nc3cccc(F)c3)C2)c1C (stereo not given)	75	i	i	i	i	i
C=CCN1C(=O)N/C(=C/c2ccc(C)o2)C1=O	i	i	i	i	39	i
O=C(CCc1cccnc1)NC1(c2ccc(Br)cc2)CC1	nt	nt	nt	nt	nt	i
CCOC(=O)C(NC(=O)[C@@H](NC(=O)c1ccccc1OCC)C(C)C)C(=O)OCC	nt	nt	nt	nt	nt	i
CCOC(=O)c1ccc(Nc2nnc(C(C)(C)C)c(=O)[nH]2)cc1	i	i	i	53.1	i	i
CC1(c2ccc3noc(-c4ccc(F)cc4)c3c2)OCCO1	60	?	i	i	i	i
COC(=O)c1c(C)[nH]c(-c2cc(OC)c(OC)c(OC)c2)c1C1C(=O)Nc2ccc(F)cc21 (stereo not given)	nt	nt	nt	nt	nt	i
C=CCn1c(O)c(C(CC)=NCc2cccnc2)c(=O)[nH]c1=O	i	i	i	42	i	i
N#Cc1ccc(C(=O)CN2CCN(c3ccccc3)CC2)cc1	i	i	i	i	35	i
CC(=O)c1cccc(NC(=O)CC2SC(N3CCCCC3)=NC2=O)c1 (stereo not given)	i	i	i	45	i	i
Cc1ccc(N=Nc2c(=O)[nH]n3c(=O)cc(C)[nH]c23)cc1	i	i	38	i	i	i
CCn1c(SCC(=O)c2[nH]c(C)c(C(C)=O)c2C)nnc1-c1cccs1	i	i	i	99	i	i
COc1ccc(SCC(=O)Nc2ccc(C(=O)N(C)C)cc2)cc1	nt	nt	nt	nt	nt	i
C/C(CC1(O)C(=O)N(Cc2ccccc2)c2ccccc21)=N\O (stereo not given)	i	i	i	i	i	i
